# Measured values as given in PubChem BioAssay AID2685 (National Center for Advancing Translational Sciences (NCATS), 2010).
# Among all 320,000 compounds or so, about 2,100 (0.66%) were called active. Roughly 53% stayed inconclusive and do not appear here. Calls follow the shape of the dose curve; as a rule, active = well fitted inhibition curve with a large enough effect in the signal ratio, with a control signal flat (not every such curve was filed as active); inconclusive = small, poorly fitted or top-dose-only effect, or effect the other way, or a change in a side signal; inactive = flat fitted curve, though single readings scatter; the % refers to the signal ratio. This excerpt belongs to a sample that is enriched for actives.
# Test: qHTS Assay for Lipid Storage Modulators in Drosophila S3 Cells;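 as to cell number change: cells counted by Cell Tracker Red CMTPX staining in the red channel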; as to lipid storage change, negative = inhibition: % is scaled to controls: 0 for no effect and ±100 for the full control effect
# Conditions: BODIPY lipid droplet fluorescence, 18-24 h, cells fed with added oleic acid; cell number change: measured here: cell count max response; series mostly up to 46.1 µM; lipid storage change, negative = inhibition: at the top concentration
# How it was run: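 Drosophila S3 cells loaded with oleic acid (400 uM, as added) and compounds at several concentrations; lipid droplets imaged by 488-nm laser-scanning cytometry, 500–530 nm intensity and object ratio to cell channel. Percent activity normalized to 20 uM Triacsin C.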
# Potency is read from the fitted curve at half-maximal effect.
Structure (SMILES),"lipid storage change, negative = inhibition",cell number change,Potency,outcome
O=C(Nc1ccc(S(=O)(=O)N2CCOCC2)cc1)c1cccc(Br)c1,–,-4.91%,–,inactive
CNC(=O)C1CC(=O)N(c2ccc(F)c(Cl)c2)C1 (stereo not given),13.9% (inactive),9.35%,–,–
Cc1ccc(NC2OC(CO)C(O)C(O)C2O)cc1 (stereo not given),–,-12.8%,–,inactive
Cc1ccc(O)c(NC(=O)C2=CC(c3cccs3)=NS(=O)(=O)N2C)c1,-11.7% (inactive),-6.05%,–,–
Cc1cccc(C2NC(c3cccc(C)c3)C([N+](=O)[O-])C(C)(C)C2[N+](=O)[O-])c1 (stereo not given),–,3.3%,5.17 µM (active),–
O=C(NNC(=O)c1ccccc1O)c1ccc(NS(=O)(=O)c2ccc(F)c(F)c2)cc1,8.77% (inactive),6.77%,–,–
O=C(Cc1cccs1)N(CC1CCCO1)C1(C(=O)NC2CCCC2)CCCCC1 (stereo not given),-0.959% (inactive),-0.501%,–,–
CCC(=O)Nc1nn(C)c2nc3c(C)cccc3cc12,1.08% (inactive),-9.14%,–,–
O=S(=O)(Cc1ccccc1)Nc1ccc(S(=O)(=O)N2CCCC2)cc1,12.9% (inactive),-4.32%,–,–
O=C(NCCc1csc(-c2cccnc2)n1)c1ccco1,1.09% [at 9.22 µM] (inactive),14.6%,–,–
O=C(CCN1CCN(CCO)CC1)Nc1ccc(Br)cc1,-8.8% (inactive),0.964%,–,–
O=C(CN1CCc2ccccc21)NC(=O)NCc1ccco1,–,0.297%,6.51 µM (active),–
CCOc1ccc(C(C)=O)cc1COc1ccc(-c2nnco2)cc1,–,–,1.84 µM (active),–
CC(C)OC(=O)CSc1nc2c(cc1C#N)CCCCC2,-3.11% (inactive),–,–,–
CC1CCN(C(=O)c2ccc3c(Cl)c4c(nc3c2)CCCC4)CC1,–,2.72%,–,inactive
CCC(Sc1nc(C)cc(C)n1)C(=O)Nc1nccs1 (stereo not given),–,-0.54%,2.06 µM (active),–
Nc1ccc2c(c1)C/C(=C/c1ccco1)C2=O,–,–,–,inactive
CCN(CC)CCn1c2ccccc2c2nc3ccc([N+](=O)[O-])cc3cc21,14.4% (inactive),8.11%,–,–
Oc1nc(Nc2ccc(F)cc2)sc1/C=C1\C=Nc2ccccc21,–,-4.17%,–,inactive
Nc1cc([N+](=O)[O-])ccc1Nc1ccc(O)cc1,–,-13.9%,–,inactive
CC(=O)Nc1ccc(SC(C)C(=O)NC(N)=O)cc1 (stereo not given),–,-18.8%,29.1 µM (active),–
O=C(/C=C/c1cn(-c2ccccc2)nc1-c1cccnc1)N1CCCC1,-13% (inactive),-19.7%,–,–
COc1ccc(-c2c3c(=O)n(C)c(=O)n(C)c3cn2-c2ccccc2O)cc1,-3.76% (inactive),9.81%,–,–
COCCn1c(=S)[nH]c2cc(C(=O)NCCc3ccccc3)ccc2c1=O,–,-6.13%,2.31 µM (active),–
O=C1CCCN1CCCNC(=S)Nc1ccccc1,15.3% (inactive),-7.97%,–,–

Structure (SMILES),"lipid storage change, negative = inhibition",cell number change,Potency,outcome
O=C(CCCO)c1ccc2c(c1)OCCO2,–,-5.61%,18.4 µM (active),–
CCN(CC)CC(=O)N1CCCC(N2CCN(c3cccc(C(F)(F)F)c3)CC2)C1 (stereo not given),12.5% (inactive),21%,–,–
COc1ccc(-c2cc(CNC(=O)CN3CCN(C)CC3)on2)cc1,–,-114%,4.11 µM (active),–
CCCCc1cc(=O)oc2c(C)c(OCC(=O)NCCN3CCOCC3)ccc12,–,-17%,8.2 µM (active),–
O=C(Nc1cc(Cl)cc(Cl)c1)C1CCCC1,–,-3.7%,20.6 µM (active),–
O=C(CN(C(=O)CCC(=O)Nc1nccs1)c1ccccc1F)NCCc1ccccc1,–,18.7%,–,inactive
CC(=O)Nc1ccc(C(=O)OCC(=O)N2CCC(Cc3ccccc3)CC2)cc1,–,-6.23%,2.91 µM (active),–
CCCCn1c(N)c(N(CC)C(=O)c2ccccc2C(F)(F)F)c(=O)[nH]c1=O,85.7% (inactive),-2.38%,–,–
O=C1/C(=C/c2cccs2)Cc2ccccc21,2.15% (inactive),20.5%,–,–
C=CCN1c2ccccc2[C@]23C[C@@H](C(=O)OC)N=C2NC(C(=O)OC)=C(C(=O)OC)[C@H]13,7.18% (inactive),33.7%,–,–
Nc1nc(-c2ccccc2)c(-c2ccccc2)n1N,–,–,–,inactive
COc1ccccc1NC(=O)NCCN1CCCCC1,-2.26% (inactive),6.08%,–,–
COc1ccc(S(=O)(=O)N2CCN(CC(=O)NCCc3cccs3)CC2)cc1,1.97% (inactive),-24.5%,–,–
CCOc1ccc(CC(C(=O)NN)C(=O)NN)cc1CN(C)C,–,-6.71%,18.4 µM (active),–
O=C(Cc1ccccc1)NC(NC(=S)Nc1cc(Cl)ccc1Cl)C(Cl)(Cl)Cl (stereo not given),23.7% (inactive),-5.82%,–,–
O=C(CN1C(=O)c2ccccc2C1=O)Nc1ccc(-c2nc3ccccc3o2)cc1,–,–,–,inactive
O=C(NC1CCCC1)C1CCCN1C(=O)Oc1ccccc1 (stereo not given),–,-16.7%,–,inactive
O=C(CN1C(=O)/C(=C\c2cccc(Cl)c2)Oc2ccccc21)N1CCN(c2ccccn2)CC1,21.7% (inactive),–,–,–
CCCOc1ccc(S(=O)(=O)NNC(=O)c2cc3ccccc3o2)cc1,–,-21.5%,–,inactive
COC(=O)CCC(=O)NN1C(=O)c2ccccc2C1=O,-14.5% (inactive),9.79%,–,–
N#C/C(=C\c1cccs1)C(=O)NCc1ccccc1,-2.68% (inactive),-1.86%,–,–
O=C(NCCc1ccc(Cl)cc1)c1ccc2c(c1)OCO2,-3.03% (inactive),–,–,–
COc1ccc(CCNC(=O)CN(Cc2ccc(Cl)cc2)S(C)(=O)=O)cc1,-18.7% (inactive),-16.1%,–,–
Cc1cccc(N2CC(C(=O)Nc3nnc(SCc4cccnc4)s3)CC2=O)c1 (stereo not given),0.993% (inactive),0.463%,–,–
CCCCN1C(=O)NC(NC(=O)C2CC2)(C(F)(F)F)C1=O (stereo not given),0.363% (inactive),15%,–,–

Structure (SMILES),"lipid storage change, negative = inhibition",cell number change,Potency,outcome
CCOC(=O)N1CCC(N(CCN(C)C)C(=S)Nc2ccccc2OC)CC1,1.39% (inactive),7.57%,–,–
C=C(C)C1CC=C(C)/C(=N\NC(=O)CCC(=O)Nc2ccc(C)c(C)c2)C1 (stereo not given),-0.891% (inactive),1.45%,–,–
c1cncc(-c2cn(C[C@H]3CC[C@@H]([C@@H]4CC[C@H](Cn5cc(-c6cccnc6)nn5)O4)O3)nn2)c1,–,9.88%,14.6 µM (active),–
Cc1ccc(C)c(CN2CCC(CNC(=O)Nc3ccc(F)c(Cl)c3)CC2)c1,-20.7% (inactive),-7.91%,–,–
CCNC(=S)N1CCc2cc(OC)c(OC)cc2C1COc1ccc(OC)cc1 (stereo not given),6.83% (inactive),-7.02%,–,–
COc1ccc(/C=C2\SC(=Nc3ccccc3)NC2=O)cc1,-17.6% (inactive),-6.61%,–,–
O=C(/C=C/c1ccccc1)Nn1c(-c2cccs2)nc2ccccc2c1=O,17.1% (inactive),20.7%,–,–
Nn1cc(-c2ccccc2)nc1SCC(=O)NCCN1C(=O)CSC1=O,3.23% (inactive),-20.3%,–,–
O=C(CCN1CCCCC1)Nc1cccc(Cl)c1,–,-28.1%,25.9 µM (active),–
Clc1ccc(C2=Nn3c(nnc3-c3cccnc3)SC2)s1,2.18% (inactive),-22.1%,–,–
COc1ccc(NC(C)c2ccccc2)cc1 (stereo not given),-0.458% (inactive),-5.31%,–,–
N#Cc1ccc(C(=O)OCCCc2cc3ccccc3c(=O)o2)cc1,9.51% (inactive),18%,–,–
CC(C)(C)c1cc(N2CCOCC2)n2ncc(-c3ccccc3)c2n1,6.85% (inactive),-9.44%,–,–
C=CCn1c(SCC(=O)NCc2ccc3c(c2)OCO3)nnc1C1CCCCC1,-2% (inactive),-24%,–,–
Nc1c(-c2ccccc2)sc2ccc3ccccc3[n+]12,–,7.96%,1.3 µM (active),–
COc1ccc(S(=O)(=O)N(C)CC(=O)N2CCCC2)cc1,-3.08% (inactive),-6.74%,–,–
Cc1nn(CCCC(=O)NCc2ccco2)c(=O)c2nn(-c3ccccc3)c(C)c12,15.5% (inactive),–,–,–
O=C(NCCO)C(=O)NCC1OCCCN1S(=O)(=O)c1cc(F)ccc1F (stereo not given),27.4% (inactive),0.587%,–,–
Cc1cccc(N(Cc2cc(=O)[nH]c3ccccc23)C(=O)C(C)C)c1,-11.5% (inactive),-7.9%,–,–
S=C(NC1CC1)N1CCCc2ccccc21,–,–,–,inactive
O=S(=O)(c1ccccc1)N1N=C(c2ccc(Br)cc2)CC1c1ccco1 (stereo not given),–,13.4%,16.4 µM (active),–
O=C(Nc1ccc2ccccc2c1)c1ccc2[nH]c(=O)c(=O)[nH]c2c1,-0.0479% (inactive),-10.4%,–,–
Cc1c(N)cc(N)cc1C(=O)O,–,–,–,inactive
Cc1ccc(/C=N/N2CCN(Cc3ccc(Cl)cc3)CC2)o1,-1.89% (inactive),-6.6%,–,–
CCOC(=O)C1CCN(c2ccc([N+](=O)[O-])cc2)CC1,-22.6% (inactive),-12%,–,–

Structure (SMILES),"lipid storage change, negative = inhibition",cell number change,Potency,outcome
CC(=O)NNC(=S)NCCc1ccccc1,6.36% (inactive),6.47%,–,–
CCc1ccccc1N1CCN(S(=O)(=O)c2cc(OC)ccc2OC)CC1,–,–,–,inactive
CCCN(C(=O)/C=C/c1nc2ccccc2s1)C1CCS(=O)(=O)C1 (stereo not given),-2.18% (inactive),10.5%,–,–
O=C(NC1CC1)c1cc(-c2ccccn2)nc2ccccc12,5.07% (inactive),-1.09%,–,–
O=C(Oc1ccc(N(C(=O)c2ccncc2)S(=O)(=O)c2ccc(F)cc2)cc1)c1ccncc1,7.39% (inactive),–,–,–
Cc1ccc(S(=O)(=O)CCC(=O)Nc2nc(C(C)(C)C)cs2)cc1,–,-1.15%,23.1 µM (active),–
O=C(CN1C(=O)S/C(=C/c2ccc(N3CCOCC3)cc2)C1=O)N1CCOCC1,–,13.3%,–,inactive
Cc1cc(C)n(-c2ccc(Cl)c(C(=O)Nc3ccc(OC(F)(F)F)cc3)n2)n1,19.9% (inactive),14.5%,–,–
O=C(CSCc1ccc(F)cc1)Nc1ccc(F)cc1,0.0604% (inactive),14.6%,–,–
COc1ccc(/C(C)=N/NC(=O)CNC(=O)c2cccnc2)cc1,7.97% (inactive),7.78%,–,–
N/C(=N\OC(=O)c1cccnc1)c1ccccc1Cl,-0.604% (inactive),-1.5%,–,–
Cc1ccc(-c2nnnn2C2C/C(=N\NC(N)=S)C3OCC2O3)cc1 (stereo not given),-15.2% (inactive),-15.7%,–,–
COc1ccc(S(=O)(=O)N(C)CC(=O)NCc2ccc3c(c2)OCO3)cc1,–,16.1%,2.06 µM (active),–
Cc1csc(N(C(=O)Cc2ccccc2F)c2ccccc2)n1,12.9% (inactive),3.81%,–,–
COc1ccc(/C=C2\N=C(c3ccccc3)N(c3ccc(C(=O)O)cc3)C2=O)cc1OC,-5.74% (inactive),–,–,–
N#Cc1nc(Cc2ccccc2)oc1N1CCCC1,-16.8% (inactive),-9.44%,–,–
Cn1cc(/C=C/c2cc[n+](C)cc2)c2cc(F)ccc21,–,5.37%,25.9 µM (active),–
O=C(c1cccc(Br)c1)N1CCCc2ccccc21,–,-21.4%,0.82 µM (active),–
COc1ccc(CN2CCCCC2C)cc1C (stereo not given),-3.51% (inactive),16%,–,–
Cc1ccccc1NC(=O)COC(=O)c1ccc(S(=O)(=O)N2CCCC2)cc1,9.1% (inactive),10.7%,–,–
COc1ccc2nc(NC(=O)CCNC(=O)c3ccco3)sc2c1,–,15.7%,8.2 µM (active),–
O=C(NCCN1C(=O)S/C(=C\c2ccc(Cl)c([N+](=O)[O-])c2)C1=O)C1=COCCO1,-27.2% (inactive),12.4%,–,–
Cc1ccc(NS(=O)(=O)c2ccc(C(=O)OCC(=O)Nc3cc(C)on3)cc2)cc1,-0.058% (inactive),-18.1%,–,–
COc1ccc(NC(=O)c2cccs2)cc1,0.392% (inactive),-1.91%,–,–
